Bioassay records deposited in PubChem by several laboratories.
PostGolgi ctrl – growth inhibition of yeast control strain, primary screen, counter-screen for post-Golgi transport modulator project. efflux-deficient yeast background strain, growth absorbance A615, 16 h. inhibition, % at 10 µM. 98,000 tested, 5% active. AID 738, 2007
CYP2C9 inhib – blockers of cytochrome P450 2C9 activity – biochemical, luminescence, ADME assay, primary screen | CYP2C9 Supersomes, luciferin-H conversion | inhibition, % at 5 µM | 96,000 tested, 20% active | AID 777, 2007;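 active = blocking of liver enzyme CYP2C9 beyond about 50% at 5 µM, limit read from the data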
PostGolgi yeast – phenotypic screen on post-Golgi transport, primary screen | post-Golgi transport phenotypic cell assay | inhibition, % at 10 µM | 98,000 tested, 0.9% active | AID 739, 2007;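 note: yeast cells grown in 1536-well plates; yeast grown about 18 h at 30C before absorbance read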
CYP2C19 activ – human CYP2C19 activators, primary screen, biochemical, luminescence | Cytochrome P450 2C19 (Homo sapiens), P33261 | recombinant CYP2C19, luciferin-H EGE luminescence; hits give high values; 0 = fully inhibited enzyme, 1 = untreated enzyme | activation factor at 5 µM | 96,000 tested, under 10 active | AID 1025, 2008;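 active = activation factor of at least 2 at 5 µM in the primary screen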;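 note: 0 = wells with 2.5 mM tranylcypromine and 1 = vehicle-only wells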
Target sequence (P33261 whole entry, looked up): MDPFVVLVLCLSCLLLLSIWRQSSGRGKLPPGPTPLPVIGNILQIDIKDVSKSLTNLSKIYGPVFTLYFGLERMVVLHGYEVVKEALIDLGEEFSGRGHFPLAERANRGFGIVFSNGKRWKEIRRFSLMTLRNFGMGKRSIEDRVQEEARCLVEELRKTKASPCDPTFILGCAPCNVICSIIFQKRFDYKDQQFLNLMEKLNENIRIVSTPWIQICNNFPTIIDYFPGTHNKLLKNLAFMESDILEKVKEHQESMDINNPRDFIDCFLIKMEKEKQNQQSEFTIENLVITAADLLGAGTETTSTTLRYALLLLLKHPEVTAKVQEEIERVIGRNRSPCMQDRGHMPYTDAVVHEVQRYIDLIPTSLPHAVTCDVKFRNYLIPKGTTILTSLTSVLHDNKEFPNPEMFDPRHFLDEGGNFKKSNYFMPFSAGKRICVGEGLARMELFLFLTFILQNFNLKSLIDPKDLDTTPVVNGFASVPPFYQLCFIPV
CYP2C9 act – human CYP2C9 activators, primary screen, biochemical, luminescence. Cytochrome P450 2C9 (Homo sapiens), P11712. recombinant CYP2C9, luciferin-H conversion; hits give high values; factor 1 = untreated enzyme, 0 = blocked. activation factor at 5 µM. 96,000 tested, 1.4% active. AID 1024, 2008;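 active = activation factor of 2 or more for CYP2C9 at a 5 µM dose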;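 note: 0 = sulfaphenazole-blocked wells and 1 = vehicle-only wells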
CYP2C19 inh – blockers of cytochrome P450 2C19 activity – biochemical, luminescence, ADME assay, primary screen. 96,000 tested, 21% active. CYP2C19 Supersomes, luciferin-H EGE luminescence, 30 min. P33261. inhibition, % at 5 µM;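 active = CYP2C19 inhibition above a set limit at 5 µM in the primary screen, cut at about 50% in these data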;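 note: plate controls were negative control wells for no effect and 2.5 mM tranylcypromine positive control for full effect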
Active calls of the source: *; . = no result given. Sampled rows, rich in hits. Any-hit rate of the full collection: about 32%. Cut-off read from the data, not from the text of the source, unless noted: active = inhibition above about 30%; inactive = the rest.

SMILES	PostGolgi ctrl	CYP2C9 inhib	PostGolgi yeast	CYP2C19 activ	CYP2C9 act	CYP2C19 inh
CCN(CC)S(=O)(=O)c1ccc2[nH]cc(C(=O)NCCC3=CCCCC3)c(=O)c2c1	-1.6	91.1*	-2.9	0.2	0.1	75.8*
COc1ccc(CCNc2nc(N3CCCCC3)nc(N3CCCCC3)n2)cc1OC	32.0*	72.1*	4.2	0.2	0.3	81.9*
Cc1c(Cc2ccccc2)c(=O)oc2c(C)c(OCc3nn[nH]n3)ccc12	0.7	81.3*	30.8*	1	0.2	-0.9
Cn1c(CSc2nc3ccccc3s2)nc2ccccc21	15.7	77.8*	-2.7	0	0.2	98.1*
COc1ccc(Cl)cc1Nc1nc(N)nc(C(F)(F)F)n1	11.4	39.0	5.7	0.6	0.6	38.8
CCOc1cc(C2c3c(n[nH]c3C)C(=O)N2c2ccc(Br)cc2)ccc1O (configuration not stated)	5.9	71.2*	-4.7	0.2	0.3	81.0*
CCCCS(=O)(=O)NC1=NCN(CCO)CN1	7.5	0.2	0.2	0.9	1	6.3
CC1=Nc2ccccc2/C1=C\c1nc(-c2ccccc2)oc1O	29.6	95.0*	4.8	0.6	0.1	42.2
O=c1[nH]c2ccc(S(=O)(=O)Nc3ccc(-c4nnc5n4CCCCC5)cc3)cc2o1	0.5	30.9	0.2	0.9	0.7	6.7
Cc1nnsc1SCC(=O)O	4.6	-15.7	8.7	1.1	1.2	-7.2
O=S1(=O)N=C2CCCN2C(c2ccc(F)cc2)N1 (configuration not stated)	-4.1	-14.6	2.6	1	1.1	-4.0
COc1cccc(OC)c1C(=O)Nc1ccccc1N1CCCC1	11.7	1.7	6.4	0.9	1	9.5
CCc1ccc(N(C)S(=O)(=O)c2ccc3[nH]cc(C(=O)NCCN4CCOCC4)c(=O)c3c2)cc1	6.0	60.4*	-2.0	0.8	0.4	23.9
COc1cc(C)nc(OCCNC(=O)COc2ccc(Cl)cc2Cl)n1	8.1	62.7*	1.8	0.3	0.4	73.4*
CCNc1nc(NC(C)C)nc(N(C#N)CCOc2ccccc2)n1	16.4	39.4	-12.8	0.4	0.6	59.8*
O=C(CN1CCCC1=O)NC1(C(F)(F)F)NC(=O)N(Cc2ccccc2)C1=O (configuration not stated)	-1.6	-4.2	14.1	1.2	1	-17.2
O=C(CCN1CCc2ccccc2C(c2ccccc2)C1)c1ccc2c(c1)OCCO2 (configuration not stated)	-0.6	54.6*	-11.0	0.7	0.5	29.4
O=[N+]([O-])c1ccc(-c2nc3ccc([N+](=O)[O-])cc3[nH]2)cc1	18.3	-3.2	-1.6	1.1	1	-9.0
Cn1c(SCc2cccnc2)nnc1-c1c[nH]c2ccccc12	2.0	48.7	6.0	0.2	0.5	83.3*
CC1(C)N=C(c2ccc(Cl)cc2Cl)C(=O)N1	9.8	45.9	-3.9	0.2	0.5	80.1*
COc1ccc(NCc2ccc(OC)c(OC)c2)cc1	1.6	13.7	8.7	0.3	0.9	72.8*
Cc1ccc(C)c(N2CCN(C(c3ccncc3)c3nnnn3Cc3ccccc3)CC2)c1 (configuration not stated)	6.8	93.0*	7.3	0	0.1	96.7*
CC(OC(=O)c1cccnc1SCc1cc(=O)n2ccccc2n1)c1ccccn1 (configuration not stated)	10.2	60.5*	-4.7	0.6	0.4	35.5
Cc1nc2cc(CO)ccc2n1C	-5.4	-6.3	-0.3	1	1.1	3.7
O=S(=O)(CCc1nc2ccccc2s1)c1ccc2ccccc2c1	10.2	-83.4	-4.6	0.9	1.8	12.5
SMILES	PostGolgi ctrl	CYP2C9 inhib	PostGolgi yeast	CYP2C19 activ	CYP2C9 act	CYP2C19 inh
Cc1ccc(C)c(Cn2nnc3c(=O)[nH]c(C4CCCN(C(=O)C5CCC5)C4)nc32)c1 (configuration not stated)	2.7	42.9	5.7	0.7	0.6	28.0
COC(=O)c1nn(-c2ccccc2)c(Cl)c1/C=N/OCc1ccc(C)cc1	17.9	46.0	-2.7	0.7	0.5	27.7
CCOC(=O)C1/C(=N\O)CC(C)(O)C(C(=O)OCC)C1c1ccc(OC)c(OC)c1 (configuration not stated)	9.8	3.4	6.7	0.9	1	5.7
COc1cc(C(=O)Nc2ccc3c(c2)OCCO3)ccc1OC(C)C	-9.2	10.1	-5.7	0.4	0.9	55.4*
N#Cc1ccccc1NC(=O)Nc1cccc(Cl)c1	-0.6	-5.5	3.0	1	1.1	4.8
COc1ccc(-n2c(SCC(=O)N3CCOCC3)nc(O)c(Cc3ccccc3)c2=O)cc1	1.4	11.0	2.4	0.8	0.9	17.6
CCCCn1c(O)c(C(CC)=Nc2ccc3c(c2)CCC3)c(=O)[nH]c1=O	7.7	4.5	20.9	1	1	4.8
Cn1c(=O)c(=O)n(C)c2cc(S(=O)(=O)N3CCN(Cc4ccccc4)CC3)ccc21	10.4	51.4*	4.3	1	0.5	-2.1
Cc1cc(Nc2ccccc2)n(CCO)n1	6.5	16.6	-4.1	0.9	0.8	5.6
O=C(CSc1nc2ccccc2[nH]1)NCc1ccco1	7.7	9.7	-0.5	0.8	0.9	19.8
CCn1c(=S)ccc2ccc(OC)cc21	-5.7	27.7	12.4	0.4	0.7	63.5*
COc1cccc(C(=O)COC(=O)C(C)N2C(=O)C3C4C=CC(C4)C3C2=O)c1 (configuration not stated)	7.0	33.2	-4.1	0.7	0.7	30.5
CCOC(=O)c1c(NC(=O)CSc2nnc(-c3ccc(C)cc3)o2)sc(C(C)=O)c1C	10.3	48.0	0.2	0.8	0.5	20.8
CCOc1cc(S(=O)(=O)Nc2cc(C)cc(C)c2)ccc1Cl	39.0*	-96.9	-13.8	0	2*	98.3*
Cc1ccccc1C(=O)/C=C1/c2ccccc2CC(C)(C)N1C	4.4	57.5*	12.2	0.6	0.4	41.1
CCn1c(=O)cc(SCC(=O)Nc2cccnc2)c2ccccc21	12.8	-144.5	-5.1	1.1	2.4*	-12.7
N#Cc1nc(-c2ccc(F)cc2)oc1N1CCCC1	7.9	-32.6	0.6	0.8	1.3	15.3
CCOCCn1c(COc2ccccc2)nc2ccccc21	3.7	14.7	0.8	0.5	0.9	50.7*
Cc1cccc(NC(=S)N2N=CCC2c2ccccc2)c1 (configuration not stated)	13.3	1.5	-8.3	0.7	1	30.3
O=C(Nc1ccccc1)Nc1ccc(S(=O)(=O)N2CCCCC2)cc1	30.2*	22.2	-9.9	1	0.8	-4.6
